# Reference: PubChem BioAssay (NCI)
# Compounds without any hit were thinned out: in the full panel of roughly 83,000, 20% have a hit.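 Treatment: one concentration, 48 hours, 96-well format. Scoring: percent growth, with anything below 10 considered active.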 A number with no mark means an inactive call. Activity calls are given as the source filed them.
# Key:
# Assay in all cases: NCI-60 one-dose screen, 48 h (100 = growth as untreated, 0 = no growth, -100 = all killed)
# Conditions in all cases: 10 µM unless noted
# NCI-H23 lung = tested on: NCI-H23 lung
# NCI-H226 lung = tested on: NCI-H226 lung
# NCI-H322M lung = tested on: NCI-H322M lung
# HOP-62 NSCLC = tested on: HOP-62 NSCLC
# NCI-H460 lung = tested on: NCI-H460 lung
# NCI-H522 lung = tested on: NCI-H522 lung
# A549/ATCC NSCLC = tested on: A549/ATCC NSCLC
# 786-0 renal = tested on: 786-0 renal
# COLO 205 colon = tested on: COLO 205 colon
# DU-145 prostate = tested on: DU-145 prostate
# K-562 leukemia = tested on: K-562 leukemia
# MALME-3M melanoma = tested on: MALME-3M melanoma
# MDA-MB-231 breast = tested on: MDA-MB-231 breast
# SF-268 CNS = tested on: SF-268 CNS
# SF-295 CNS = tested on: SF-295 CNS
# SF-539 CNS = tested on: SF-539 CNS
# UACC-257 melanoma = tested on: UACC-257 melanoma
# RXF 393 renal = tested on: RXF 393 renal
# M14 melanoma = tested on: M14 melanoma
Compound,growth (NCI-H23 lung),growth (NCI-H226 lung),growth (NCI-H322M lung),growth (HOP-62 NSCLC),growth (NCI-H460 lung),growth (NCI-H522 lung),growth (A549/ATCC NSCLC),growth (786-0 renal),growth (COLO 205 colon),growth (DU-145 prostate),growth (K-562 leukemia),growth (MALME-3M melanoma),growth (MDA-MB-231 breast),growth (SF-268 CNS),growth (SF-295 CNS),growth (SF-539 CNS),growth (UACC-257 melanoma),growth (RXF 393 renal),growth (M14 melanoma)
N=c1c2cc(-c3ccccc3)oc2ncn1/N=C/c1ccc(Cl)cc1,97.8%,71%,90.9%,82.6%,6.07% (active),91.6%,41.7%,85.5%,89.2%,38.8%,78.7%,38.5%,96.3%,76.3%,93.1%,82.7%,95.1%,–,–
COc1ccc(NCc2cn(-c3ccc(C(=O)O)cc3)nc2-c2cc(C(F)(F)F)cc(C(F)(F)F)c2)cc1,104%,107%,94%,104%,93.6%,94.4%,87.7%,102%,110%,103%,90.5%,86.8%,101%,99.2%,102%,86.5%,105%,111%,96.4%
CN(C)CCNC(=O)c1ccc(-c2nc3ccc4[nH]ncc4c3c3c2COCC3)cc1,-5.76% (active),9.31% (active),2.32% (active),5.23% (active),6.12% (active),-46% (active),38.5%,22.6%,-52.3% (active),4.89% (active),8.14% (active),-24% (active),-5.19% (active),-16.2% (active),3.44% (active),-53% (active),22.1%,–,–
O=C(CSc1nc2ccccc2c(=O)n1-c1ccc(Cl)cc1)N/N=C/c1ccc(N2CCCCC2)cc1,65.9%,38.2%,77%,18.4%,9.74% (active),88.1%,49.4%,7.2% (active),82.1%,29.1%,73.6%,64.2%,72%,34.7%,76.4%,41.3%,97.1%,–,–
NS(=O)(=O)c1ccc(-n2cc(-c3cccc(NC(=O)c4ccc(N5CCOCC5)c(C(F)(F)F)c4)c3)nn2)cc1,26.3%,15.5%,26%,11.8%,50.7%,39.9%,53.5%,33.6%,50.7%,41.1%,19.3%,43.8%,52%,68.9%,32.6%,42.7%,82.5%,–,45.3%
COc1ccc([C@H]2[C@H](O)C(=O)N2c2cc(OC)c(OC)c(OC)c2)cc1F,22.2%,32.6%,50.8%,23.7%,4.56% (active),-56% (active),18.5%,12%,-79.1% (active),14.6%,8.75% (active),65.9%,24.5%,37.4%,8.48% (active),-5.31% (active),57.7%,27%,2.83% (active)
CCOC(=O)c1c(Nc2ccccc2)nn2c(-c3cccs3)ccnc12,92.7%,89%,94.4%,93.8%,92.3%,82.1%,95.2%,71%,92.7%,84.7%,59%,88.7%,81.3%,91.4%,84.1%,84.1%,108%,-6.08% (active),91.6%
N#Cc1cnc2ccc(-c3cnc(N)nc3)cc2c1N1CCc2cc(F)c(Cl)cc21,9.66% (active),9.54% (active),10%,2.88% (active),7.28% (active),10.4%,4.58% (active),3.11% (active),6.97% (active),13.3%,12%,-11.6% (active),14.9%,5.13% (active),-8.96% (active),-12.5% (active),8.92% (active),–,–
CCN(CC)c1ccc2c(c1)Oc1nc(N)c(C#N)c(N)c1C2Sc1ccc(F)cc1 (configuration not stated),-82.3% (active),-84.8% (active),-84.8% (active),-15% (active),-69.8% (active),-48.7% (active),-39.6% (active),-83.8% (active),-58.5% (active),-94.2% (active),2.27% (active),-45.6% (active),-86% (active),-44.7% (active),-91.4% (active),-96.1% (active),-16.9% (active),–,–
CNC(=O)c1cc(Oc2ccc3nc(NC(=O)c4cccc(OC(F)(F)F)c4)sc3c2)ccn1,82.8%,26.5%,92.6%,78.5%,75.1%,60.3%,77.5%,50.4%,106%,75.4%,61.8%,76.8%,76.1%,81.8%,77.8%,63.9%,77.6%,-1.69% (active),93.9%
C=CCn1c(SCC(=O)Nc2ccc(C(=O)/C=C/c3ccc(Br)cc3)cc2)nnc1-c1c[nH]c2ccccc12,90%,84.7%,93.7%,92.7%,95.4%,82.5%,73.5%,102%,109%,91.6%,66.8%,91%,86.2%,70.7%,90.2%,88.2%,107%,–,–
O=S(=O)(Nc1ccc(I)cc1Cl)c1ccc(-c2cnc(C3CC3)o2)cc1,45.4%,62.5%,64.8%,52.7%,28.8%,34%,54.6%,40.4%,50.2%,50.2%,19.8%,47.3%,57.5%,58.9%,2.33% (active),21.4%,58.5%,-4.05% (active),29.6%
O=C1C(c2ccccc2)=C(N2CCc3ccccc32)OC1(Cl)Cl,60.1%,89.2%,86.3%,98.1%,88.2%,75.3%,85%,60.1%,-8.41% (active),69.4%,8.28% (active),-27.3% (active),82%,83.1%,83.6%,75.8%,91.4%,33.3%,62.2%
O=C(NNc1nc2cc(F)ccc2n2c(CN3CCCC3)ccc12)c1cnccn1,26.3%,18.2%,27.1%,17.6%,2.93% (active),-3.33% (active),13.6%,12.7%,7.69% (active),17.2%,11.1%,37.4%,31.4%,22.1%,6.2% (active),1.5% (active),0.872% (active),–,–
N#Cc1cccc(/C(N)=N/C(N)=N/c2nc3ccccc3s2)c1,27.7%,72%,48.5%,45%,22%,3.75% (active),60.8%,46%,17.4%,17.5%,12.7%,59.3%,37.3%,56.5%,1.87% (active),4.08% (active),90.6%,13%,20.8%
C[C@@H]1C[C@H]2C(=O)O[C@@H](C)C(NC(=O)[C@H](Cc3cc(F)cc(F)c3)NC(=O)Nc3ccc(C4CC4)cc3F)C(=O)N3CCC[C@H]3C(=O)N3CCCC[C@H]3C(=O)N[C@@H](CO)C(=O)N2C1 (some centres not stated),34%,-5.28% (active),48.3%,33.3%,14.4%,13.2%,25.7%,40.4%,-38.3% (active),25.6%,18.6%,36.9%,33.9%,31.4%,11.4%,35.4%,11.5%,–,27.4%
CCOc1cccc(-c2nc3sccn3c2-c2ccnc(S(C)(=O)=O)n2)c1,99.1%,94%,93.1%,100%,76.8%,98.9%,102%,103%,99.9%,0.125% (active),55.4%,98.8%,101%,99.7%,104%,94.4%,91.1%,98.3%,94.4%
